TRHR enhancer: allosteric enhancers of human TRH receptor | P34981 | TRHR cells, fluo-8 calcium fluorescence, EC20 TRH enhancement | enhancement, % at 2 µM | 0.66% of 360,000 active | AID 493056; in the data active means enhancement above about 30%; further: 0% is about no effect
Target sequence (P34981 whole entry, looked up): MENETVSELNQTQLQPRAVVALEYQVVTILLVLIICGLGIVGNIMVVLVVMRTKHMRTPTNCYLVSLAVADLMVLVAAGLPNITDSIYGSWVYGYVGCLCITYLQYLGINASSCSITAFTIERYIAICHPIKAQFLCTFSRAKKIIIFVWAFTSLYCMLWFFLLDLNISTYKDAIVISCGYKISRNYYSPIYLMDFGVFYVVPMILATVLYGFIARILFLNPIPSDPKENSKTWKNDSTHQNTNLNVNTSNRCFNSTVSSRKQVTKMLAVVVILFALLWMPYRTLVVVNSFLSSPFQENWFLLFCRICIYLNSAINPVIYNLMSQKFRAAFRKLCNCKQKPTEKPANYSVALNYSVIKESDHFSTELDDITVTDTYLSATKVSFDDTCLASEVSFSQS
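TRHR-expressing cells loaded with fluo-8 calcium dye were read kinetically (ex 480/em 530) during compound addition, then stimulated with an EC20 of TRH (10 nM final). Enhancement of the Gq-mediated intracellular calcium response was scored.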
D1 PAM: potentiators of human D1 dopamine receptor; P21728; HEK293 TREx D1 cells, calcium flux, dopamine EC20 potentiation; potentiation, % at 10 µM; 0.036% of 360,000 active; AID 504651; in the data active means potentiation above about 30%; further: 0% is about no effect
D1 agonist: agonists of human D1 dopamine receptor | P21728 | HEK293 T-REx D1 cells, calcium flux, agonist mode | activation, % at 2 µM | 1% of 360,000 active; further: 0% is about no effect
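Agonism was scored from calcium flux recorded over 180 s (1 read/s) after pintool compound addition, following a 10-cycle baseline. Cells were inducible force-coupled HEK293 TREx D1, plated overnight at 30 C and loaded with no-wash calcium dye.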
TRHR agonist: agonists of human TRH receptor. TRHR cells, calcium flux fluo-8, FDSS agonist mode. AID 493084. activation, % at 2 µM. 0.18% of 360,000 active. P34981; further: 0% is about no effect
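Read-out: compound-evoked intracellular calcium rise in TRHR cells, fluo-8 dye, kinetic FDSS fluorescence at 1 s/cycle following a 10-cycle baseline. Cells cultured overnight before dye loading (30 min–1.5 h, RT).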
D1 antag: human D1 dopamine receptor antagonism; P21728; HEK293 TREx D1 cells, calcium flux, dopamine EC80; stronger effect = lower value; activity change, negative = inhibition, % at 10 µM; 3.2% of 360,000 active; AID 504652; in the data active means activity change below about -30%; further: on the % scale 0 is the no-effect control and ±100 the full control effect
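Allosteric or orthosteric antagonism assessed as attenuation of the calcium response to EC80 dopamine, added 180 s after compound, in induced HEK293 Trex D1 cells loaded with no-wash calcium dye.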
* marks the source's active call; other numbers are inactive results; ! = not confirmed by another sample. Hits are enriched below; roughly 4.6% of the tested compounds scored in any of these assays. Unless noted, no stated cut-off is given here; in the data, active means activation above about 30%; inactive means the rest.

SMILES	TRHR enhancer	D1 PAM	D1 agonist	TRHR agonist	D1 antag
Cc1nc2ccc(S(=O)(=O)NCC(=O)N3CCN(c4ccccc4)CC3)cc2s1	-6.9	-4.8	0.9	0.0	-39.1*
CCN1CCN(c2ccc(S(=O)(=O)N3CCOCC3)cc2NC(=O)c2ccccc2SC)CC1	-10.4	-4.7	3.8	-0.3	4.4
O=C(Nc1ccccc1)Nc1ccc2c(c1)CCC2	-2.7	-1.2	13.3	0.2	-12.9
O=S(=O)(c1ccc2c(c1)OCCO2)N1CCN(S(=O)(=O)c2c(F)ccc(O)c2F)CC1	3.6	-1.6	9.3	0.2	-1.5
O=C(/C=C/c1ccc(F)cc1)NC(=S)N1CCOCC1	37.2*	-2.6	2.3	-0.5	-16.9
O=C(NC1CCN(Cc2ccccc2)CC1)c1ccccc1OCc1ccccc1Cl	-11.5	-5.0	5.3	2.2	-37.9*
CCOC(=O)C1(Cc2ccccc2)CCN(Cc2csc(C(C)=O)c2)CC1	-1.1	-8.7	0.1	-1.3	-34.2*
Cc1cc(Br)ccc1NC(=O)CCS(=O)(=O)c1cccc2nsnc12	-6.7	3.4	-2.9	-0.4	-3.7
CNC(=S)N(Cc1cc2cc(C)cc(C)c2[nH]c1=O)C1CCCC1	7.1	-0.8	0.6	0.2	15.7
O=[N+]([O-])c1ccc(Nc2nc(NCCO)nc(N3CCCC3)n2)cc1	0.1	3.4	0.5	0.3	-18.3
C/C(=N\NS(=O)(=O)c1ccc([N+](=O)[O-])cc1)c1ccc2c(c1)OCO2	2.1	11.1	4.8	-0.7	-30.9*
COCCN1C=C2C(=O)C(C)(OC(=O)c3cccs3)C(=O)C=C2C=C1CCCC(=O)OC (stereo unspecified)	-6.5	-5.9	6.0	-0.2	-35.9*
COc1ccc(S(=O)(=O)n2nc(C)c(S(=O)(=O)N3CCOCC3)c2C)cc1OC	-2.1	-1.0	3.6	0.1	2.2
Cc1ccccc1-c1cccc(CN2CCN(C)C(CCO)C2)c1 (stereo unspecified)	9.8	-5.8	15.8	1.4	-5.3
COc1cc([N+](=O)[O-])ccc1N/C=C/C(=O)c1cccs1	16.3	-8.2	41.9*	13.1	-8.2
O=C1CC(c2ccco2)CC2=C1C(c1cccnc1)n1nc(C(F)(F)F)nc1N2 (stereo unspecified)	11.7	-4.5	11.0	-0.3	0.0
COC(=O)c1ccccc1NC(=O)Cn1cnc([N+](=O)[O-])c1	-2.0	-1.2	5.2	-0.7	-89.4*
O=C(Nc1cccc(F)c1)c1c(F)c(F)c(F)c(F)c1F	-6.2	-4.6	18.0	-2.5	-35.5*
Cc1cc(C)nc(Nc2nc3ccccc3o2)n1	-1.0	-14.4	4.7	1.0	-30.9*
O=C(CN1CCN(Cc2ccc(F)cc2)CC1)Nc1nc2ccccc2s1	-7.1	-3.2	12.0	0.0	-30.3*
COCc1ccc(C(=O)N2CCCC(C(=O)c3ccc(SC)cc3)C2)s1 (stereo unspecified)	0.4	1.0	6.6	-0.5	-35.6*
CCOc1ccc(CCn2c3c(c(=O)[nH]c2=O)C(NC(=O)c2cccc(F)c2)(C(F)(F)F)C(=O)N3)cc1OCC (stereo unspecified)	-1.0	0.2	-1.0	-3.4	-4.9
CN(C)CC/C=C1\c2cc(F)ccc2CSc2ccccc21	-1.4	-6.0	22.7	2.2	-92.7*
COC(=O)c1cc(S(=O)(=O)NCC2CCN(Cc3cccc(F)c3)CC2)cn1C	-3.2	-6.9	8.6	0.4	-39.3*!
NC(=O)CSc1ncc2c(n1)-c1ccccc1N(Cc1ccccc1)S2(=O)=O	-5.4	-2.5	2.6	-0.4	-15.8
SMILES	TRHR enhancer	D1 PAM	D1 agonist	TRHR agonist	D1 antag
C/C(=C\c1ccccc1)CN1CCN(c2ccccc2)CC1	0.9	-8.3	0.5	0.0	-38.1*
CCN(CC)C(=O)c1cc(S(=O)(=O)N2CCCCC2)c[nH]1	-1.3	-3.1	7.9	0.7	-35.7*
CCOC(=O)c1ccc(NC(=O)N2CCOc3ccccc32)cc1	-7.7	-4.8	8.6	0.8	-30.3*
CC(CCN1CCN(c2ccc(F)cc2)CC1)c1ccccc1 (stereo unspecified)	0.8	-0.4	7.2	0.7	-61.7*
FC(F)(F)c1cccc(-c2nc3nc(Cl)c(Cl)nc3[nH]2)c1	-14.5	-7.7	32.9*	6.9	-35.2*
CC(=O)NS(=O)(=O)c1ccc(N=NN2CCOCC2)cc1	-22.5	-6.3	0.1	-0.7	-57.1*
O=C(O)c1ccc(Cl)c(NCc2ccncc2)c1	10.8	-0.4	4.4	0.6	-7.5
O=C(COC(=O)CCC(=O)c1ccc(F)cc1)NCc1ccco1	2.7	-8.4	-0.3	-0.4	-31.6*
COc1ccccc1NC(=O)Nc1ccc2c(c1)CCC2	1.2	37.9*	1.6	-0.7	-13.9
Cc1ccccc1N(CC(=O)NCc1ccco1)C(=O)CCC(=O)Nc1nccs1	-1.4	-3.1	3.3	-0.1	-32.4*
CCCN1CNC(=S)N(Cc2ccccc2)C1	-4.8	-2.1	2.2	0.2	10.1
Cc1ccccc1CN1C(=O)c2ccccc2Sc2ccc(C(=O)NCc3ccccc3)cc21	-0.9	-2.9	0.3	0.0	-2.1
COc1ccc(S(=O)(=O)Nc2cccc3cccnc23)c([N+](=O)[O-])c1	-4.2	-2.4	4.3	1.3	-28.2
CCOc1ccc(CCNC(=O)CS(=O)(=O)Cc2nc(-c3ccc(OC)cc3)oc2C)cc1	40.1*!	-1.4	18.7	-0.3	0.4
CCCCn1c(=N)n(CC(O)COc2ccccc2)c2ccccc21 (stereo unspecified)	1.6	-8.6	21.7	3.2	7.0
CCOC(=O)c1ccc(NC(=S)N(CCCN2CCCC2)Cc2ccco2)cc1	2.7	-7.4	9.1	0.4	-13.9
CN1CCN(C(CNC(=O)c2ccccc2)c2ccc3c(c2)OCO3)CC1 (stereo unspecified)	-1.7	-4.0	0.0	0.4	9.3
CCn1c(C)cc(/C=C2\SC(=O)N(CC(=O)Nc3ccc(C)c(C)c3)C2=O)c1C	15.6	-2.4	0.5	0.0	-38.1*
COC(=O)C1=CNC=C(C(=O)OC)C1c1ccc(C(=O)OC)cc1	1.0	-4.4	38.4*	8.6	-6.2
COc1ccccc1CNCc1cc(Br)ccc1OC	-5.9	-2.8	37.0*	2.2	-1.2
COc1ccc(OC(C)C(=O)Nc2cccc(OC)c2)cc1 (stereo unspecified)	-4.9	-2.2	10.7	-2.9	-6.1
COC(=O)c1ccc(C(=O)OC)c(NC(=O)c2cnn3c(C(F)F)cc(-c4ccccc4)nc23)c1	-2.8	-3.9	1.8	0.2	0.8
COc1ccc(NC(=O)c2c(NCc3sccc3C)sc3c2CCCC3)c(OC)c1	16.4	5.0	0.6	0.5	1.2
Cc1ccc(N(CC(=O)NCCc2ccccc2C)S(=O)(=O)N(C)C)cc1	1.3	-1.5	-2.0	-0.6	-12.4

High-throughput results deposited in PubChem by National Center for Advancing Translational Sciences (NCATS).
